# STK33 kin inh: STK33 kinase inhibitors, primary screen, biochemical, luminescence, ADP-Glo, MBP substrate | Serine/threonine-protein kinase 33 (Homo sapiens), Q9BYT3 | inhibition, % at 12.5 µM | 27,000 compounds, 0.44% hits; in the data active means inhibition above about 20%
# ID4 binder: binders of human ID4 protein, primary screen, biochemical, small molecule microarray, single point | Flag-ID4 binding, fluorescence F/B | calls only | 31,000 compounds, 1.2% hits | AID 624137, 2012; call rule not given here;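 further: a binder raises fluorescence above local background on the spot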
# Target sequence (P47928 whole entry, looked up): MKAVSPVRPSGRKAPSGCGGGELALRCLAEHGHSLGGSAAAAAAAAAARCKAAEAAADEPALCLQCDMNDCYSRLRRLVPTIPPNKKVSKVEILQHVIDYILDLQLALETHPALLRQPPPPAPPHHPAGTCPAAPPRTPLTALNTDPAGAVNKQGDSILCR
# The depositor's hits bear a star; i = inactive; x = no result given; + = active, no number. This is one part of a sample in which hits are shown more often than they occur.
SMILES,STK33 kin inh,ID4 binder
COc1ccc(N2C(=O)CC(SCC(=O)Nc3c(C)cccc3C)C2=O)cc1 (centres undefined),-2,+
CN(C)c1ccc(C(=C2C=CC(=[N+](C)C)C=C2)c2ccc(N(C)C)cc2)cc1,76*,x
CNC[C@H]1Oc2ncc(C#Cc3cccc(OC)c3)cc2C(=O)N([C@@H](C)CO)C[C@H]1C,x,i
CC[C@H](CO)Nc1nc(NCc2ccccc2)c2ncn(C(C)C)c2n1,17,i
Cn1c(=O)c2c(nc(NCCO)n2CCc2ccccc2)n(C)c1=O,0,i
CC(=O)c1cccc(NC(=O)C2CCCN(S(=O)(=O)c3ccccc3)C2)c1 (centres undefined),2,+
CNC[C@H]1Oc2cc(-c3cccc(C(=O)N(C)C)c3)ccc2S(=O)(=O)N([C@H](C)CO)C[C@@H]1C,x,i
CCN(CC)C(=O)c1ccc(Nc2nnc(-c3ccc(C)c(S(N)(=O)=O)c3)c3ccccc23)cc1,2,i
COc1c(N2CCNC(C)C2)c(F)cc2c(=O)c(C(=O)O)cn(C3CC3)c12 (centres undefined),3,+
Cc1ccc(-c2nnc(N3CCN(C(=O)CSc4nc(C)cc(C)n4)CC3)c3ccccc23)cc1,1,+
NCCNc1ccc([N+](=O)[O-])c(Sc2nc3ccccc3[nH]2)c1,-2,i
C[C@H]1CN([C@@H](C)CO)C(=O)c2cc(C3=CCCC3)cnc2O[C@@H]1CN(C)S(C)(=O)=O,x,i
C[C@@H]1CN([C@@H](C)CO)S(=O)(=O)c2ccc(C3=CCCC3)cc2O[C@@H]1CN(C)Cc1cccc(C(=O)O)c1,x,+
C[C@H](CO)N1C[C@H](C)[C@H](CN(C)S(=O)(=O)c2cn(C)cn2)Oc2ccc(NC(=O)CCCN(C)C)cc2C1=O,-1,x
C[C@H]1CN([C@@H](C)CO)C(=O)c2cc(NS(=O)(=O)c3cn(C)cn3)ccc2O[C@@H]1CN(C)Cc1ccccc1,x,+
COC(=O)c1ccccc1NC(=O)CC(O)(C(F)(F)F)C(F)(F)F,2,i
CNc1nc(Oc2ccc(=O)[nH]n2)nc(N2CCOCC2)n1,-2,i
O=S(=O)(c1ccc(Cl)cc1)N1CCc2ccccc21,2,x
COc1cccc2oc(-c3ccccc3)cc(=O)c12,1,i
C[C@@H]1CC(=O)c2c(ccc3c2C(=O)c2cccc(O)c2C3=O)C1,9,i
O=C(NCc1ccc(F)cc1)[C@H]1C[C@H]2C(=O)N[C@@H](Cc3ccccc3)C(=O)N2[C@H]1c1cccc(OCCO)c1,5,+
CC(C)NC(=O)N(C)C[C@H]1OCCCC[C@@H](C)Oc2ccc(NC(=O)Nc3ccc(C(F)(F)F)cc3)cc2C(=O)N([C@@H](C)CO)C[C@H]1C,x,i
O=C(O)CSc1c[nH]c2ccccc12,-3,i
O=C(CSc1nnc2sc3ccccc3n12)Nc1c(Cl)cccc1Cl,-4,i
O=C(O)CNC(=O)CSc1ccc(Cl)cc1,-3,x
SMILES,STK33 kin inh,ID4 binder
COCC1CC(c2ccccc2)OC(c2ccc(NC(=O)CCCCCCC(=O)O)cc2)O1 (centres undefined),x,+
C[C@@H]1CN([C@H](C)CO)C(=O)c2cc(NC(=O)CCCN(C)C)ccc2O[C@@H]1CN(C)C(=O)Nc1ccccc1,x,+
C[C@H]1CCCCO[C@@H](CN(C)C(=O)Nc2ccccc2)[C@@H](C)CN([C@@H](C)CO)C(=O)c2cc(NC(=O)c3ccncc3)ccc2O1,x,+
COc1ccc(-c2cc3ccccc3oc2=O)cc1NC(=O)COc1ccc(Cl)cc1C,3,i
COc1c2c(c(O)c3c(=O)c4c(OC)c(O)ccc4oc13)C1CCCC(C)(O2)O1 (centres undefined),-6,i
Cc1ccc2nsnc2c1S(=O)(=O)N1CCN(CCc2ccccc2)CC1,-1,i
C[C@@H]1CN([C@@H](C)CO)C(=O)CCCn2nncc2CO[C@H]1CN(C)S(C)(=O)=O,1,x
CN1CCN(S(=O)(=O)c2ccc(Sc3nc4ccccc4[nH]3)c3nsnc23)CC1,-2,+
COc1c(O[C@@H]2O[C@H](C(=O)O)[C@@H](O)[C@H](O)[C@H]2O)cc(O)c2c(=O)cc(-c3ccccc3)oc12,0,i
COc1ccccc1NC(=O)N(C)C[C@H]1OCc2cnnn2CCCC(=O)N([C@@H](C)CO)C[C@H]1C,0,i
O=C(COc1ccccc1)NC(=S)Nc1cccc(NC(=O)c2ccccc2Cl)c1,4,i
COc1ccc(Cl)cc1N(CC(=O)Nc1ccc(C(F)(F)F)cc1)S(C)(=O)=O,-3,i
C[C@H](CO)N1C[C@H](C)[C@@H](CN(C)C(=O)Nc2cc(F)ccc2F)Oc2cc(C#CC3CCCC3)ccc2S1(=O)=O,x,i
COc1ccc(-c2cc(=O)c3c(O)cc(O)cc3o2)cc1O,46*,x
COC(=O)Nc1sc2c(c1C(=O)NCc1ccco1)CCC2,3,i
C[C@@H]1CN([C@@H](C)CO)C(=O)CCCn2nncc2CO[C@H]1CN(C)C(=O)Nc1ccccc1F,4,+
CN(C)CCCCNC(=O)[C@@H]1C[C@@H]2C(=O)N[C@@H](CCCCN(C)C)C(=O)N2[C@@H]1c1ccc(O)cc1,1,x
NC(=O)c1c(NC(=O)CSc2ncn[nH]2)sc2c1CCC2,7,+
Cc1cccc(-n2c(SCC(=O)c3ccccc3)nnc2-c2ccncc2)c1C,-1,i
Cc1cccc(NC(=O)c2ccccc2OCC(=O)Nc2cccc([N+](=O)[O-])c2)c1C,3,i
O=C1/C(=C/c2ccc(-c3nn[nH]n3)cc2)C(c2ccccc2)Oc2ccccc21 (centres undefined),-5,x
CNC[C@@H]1Oc2ncc(C3=CCCCC3)cc2C(=O)N([C@H](C)CO)C[C@@H]1C,x,i
C[C@H]1CN([C@@H](C)CO)C(=O)c2cc(C3=CCCCC3)cnc2O[C@H]1CN(C)S(=O)(=O)c1cn(C)cn1,x,+
C[C@H](CO)N1C[C@H](C)[C@H](CN(C)Cc2cccc(C(=O)O)c2)Oc2cc(C3=CCCC3)ccc2S1(=O)=O,x,i
O=C(COc1cccc2ccccc12)Nc1cc(C(=O)O)cc(C(=O)O)c1,-6,i
SMILES,STK33 kin inh,ID4 binder
COC(=O)CCCCCCC(=O)Nc1ccc(C=O)cc1,x,i
C[C@H](CO)N1C[C@H](C)[C@@H](CN(C)S(=O)(=O)c2cccs2)Oc2ccc(NC(=O)CCCN(C)C)cc2C1=O,x,+
COc1cccc(-c2ccc3c(c2)O[C@@H](CN(C)C)[C@H](C)CN([C@H](C)CO)S3(=O)=O)c1,x,i
COc1cc(O)c2c(=O)cc(-c3ccccc3)oc2c1OC,23*,i
C[C@H]1CN([C@@H](C)CO)C(=O)Cc2cc(NC(=O)Cc3ccccc3)ccc2O[C@H]1CN(C)C(=O)Nc1ccccc1,0,+
Cc1ccc(N(CC(N)=O)S(=O)(=O)c2ccccc2)cc1,0,i
OCC1(CO)COC(COc2ccccc2)=N1,x,+
CCCCC/C=C\C/C=C\C/C=C\CCCCC(=O)O,-1,i
Cc1cc2nc(-c3cccc(NC(=O)COc4ccc(Cl)cc4)c3C)oc2cc1C,5,i
